A selection: hits, their analogues and other compounds. The true share with any hit is near 12%.
BAZ2B inh: inhibitors of human BAZ2B bromodomain | AlphaScreen BAZ2B-H3K14Ac peptide displacement | Potency, µM (top dose mostly 114 µM), inactives show top-dose activity change, negative = inhibition, hits mostly inhibitors | 360,000 compounds, 4.4% hits | AID 504333; also: % is scaled to controls: 0 for no effect and ±100 for the full control effect; nearly all actives have a fitted effect of over 60% in size
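Multi-concentration screen (max 110 uM) measuring displacement of acetylated histone H3 peptide from BAZ2B by AlphaScreen, using 50 nM protein, 50 nM peptide and 10 ug/mL streptavidin donor plus Ni-chelate acceptor beads.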
Sfp PPTase inh: blocks B. subtilis Sfp PPTase activity; Potency, µM, for inactives: largest response in the series, negative = inhibition, most hits filed as inhibitors; 310,000 compounds, 3.5% hits; Q9F4F7; Biochemical Sfp PPTase activity, qHTS;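 also: the enzyme is Sfp with the accession as filed and its product quenches rhodamine fluorescence; 0% = enzyme reaction without inhibitor and -100% = no enzyme wells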
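Buffer: 50 mM Hepes-Na pH 7.6, 10 mM MgCl2, 0.01% Nonidet P-40, 0.01% BSA. Enzyme 15 nM, pre-exposed to compound 15 min; substrates then added and fluorescence change tracked over 30 min.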
G9a inh: inhibitors of human histone lysine methyltransferase G9a; G9a H3K9 monomethylation, AlphaScreen, 2 h; Potency, µM (top dose mostly 102 µM), for inactives: at the top dose activity, negative = inhibition, actives largely listed as inhibitors; 350,000 compounds, 8.8% hits; AID 504332; also: % is scaled to controls: 0 for no effect and ±100 for the full control effect; nearly all actives have a fitted effect of over 75% in size
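Enzyme 20 nM + cpd, 15 min RT; add b-H3K9 pep 500 nM / SAM 20 uM; 2 h RT; anti-H3K9me1 Ab 0.5 ug/mL + SA donor / anti-rabbit acceptor beads 20 ug/mL each, 10 min; AlphaScreen read.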
HP1b chromo inh: HP1-beta chromodomain-methylated histone interaction inhibition | AlphaScreen HP1-beta / biotin-H3K9me3 peptide binding | Potency, µM (doses to about 114 µM), for inactives: at the highest dose activity change, negative = inhibition, most hits filed as inhibitors | 390,000 compounds, 0.56% hits | P83916; also: nearly all actives have a fitted effect of over 70% in size
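HP1-beta protein (50 nM final) preincubated 30 min at room temperature with biotinylated H3(1-18)K9me3 peptide (50 nM) in PBS pH 7.4, 0.01% Tween-20, then compound added for 30 min. AlphaScreen streptavidin donor/nickel chelate acceptor beads (10 ug/mL final), 30 min dark, luminescence read.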
JMJD2A Tudor inh: inhibitors of human JMJD2A Tudor domain. 390,000 compounds, 4.4% hits. O75164. Potency, µM (doses to about 114 µM), for inactives: at the top dose activity change, negative = inhibition, actives largely listed as inhibitors. AlphaScreen JMJD2A-Tudor / H3K4me3 peptide binding; also: % is scaled to controls: 0 for no effect and ±100 for the full control effect; nearly all actives have a fitted effect of over 50% in size
Target sequence (O75164 whole entry, looked up, the tested form may be a part): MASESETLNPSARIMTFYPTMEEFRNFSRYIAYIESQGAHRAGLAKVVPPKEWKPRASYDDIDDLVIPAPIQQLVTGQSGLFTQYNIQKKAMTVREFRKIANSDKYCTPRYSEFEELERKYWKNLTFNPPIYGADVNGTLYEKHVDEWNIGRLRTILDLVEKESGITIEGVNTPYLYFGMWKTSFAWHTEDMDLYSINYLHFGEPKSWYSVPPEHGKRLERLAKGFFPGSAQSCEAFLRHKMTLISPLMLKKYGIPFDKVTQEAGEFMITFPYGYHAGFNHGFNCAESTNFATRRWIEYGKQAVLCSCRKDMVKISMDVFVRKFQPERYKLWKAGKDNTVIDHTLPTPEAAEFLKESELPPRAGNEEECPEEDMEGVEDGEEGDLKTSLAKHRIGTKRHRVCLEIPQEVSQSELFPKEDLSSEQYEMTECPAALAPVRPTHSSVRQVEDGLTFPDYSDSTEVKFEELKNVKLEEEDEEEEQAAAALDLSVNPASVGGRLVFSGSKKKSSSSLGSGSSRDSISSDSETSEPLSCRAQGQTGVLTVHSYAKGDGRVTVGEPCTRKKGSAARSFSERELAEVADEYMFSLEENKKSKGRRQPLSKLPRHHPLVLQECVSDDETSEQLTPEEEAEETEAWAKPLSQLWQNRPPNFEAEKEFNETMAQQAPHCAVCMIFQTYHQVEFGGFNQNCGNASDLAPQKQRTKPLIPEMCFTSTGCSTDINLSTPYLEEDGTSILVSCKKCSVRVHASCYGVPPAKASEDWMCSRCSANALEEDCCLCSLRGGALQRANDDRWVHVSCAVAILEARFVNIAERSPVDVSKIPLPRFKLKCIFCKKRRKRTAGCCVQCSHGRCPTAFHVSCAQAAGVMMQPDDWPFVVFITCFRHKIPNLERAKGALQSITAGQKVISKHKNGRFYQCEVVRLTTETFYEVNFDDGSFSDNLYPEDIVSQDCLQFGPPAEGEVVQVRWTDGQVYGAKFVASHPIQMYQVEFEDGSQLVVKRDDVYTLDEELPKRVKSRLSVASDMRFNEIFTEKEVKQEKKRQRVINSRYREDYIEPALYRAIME
L3MBTL1 inh: L3MBTL1 (human) inhibition; Q9Y468; AlphaScreen L3MBTL1–H3K9me1 peptide binding; Potency, µM (titrated, usually from 57.1 µM), without a hit: at the highest dose activity, negative = inhibition, actives largely listed as inhibitors; 230,000 compounds, 0.66% hits; also: % is scaled to controls: 0 for no effect and ±100 for the full control effect; nearly all actives have a fitted effect of over 60% in size
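L3MBTL1 50 nM + b-AHA-H3(1-15)K9me1 75 nM, 30 min RT; compound added, 30 min RT; streptavidin donor/Ni-chelate acceptor beads 10 ug/mL each final, 30 min RT dark; AlphaScreen read.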
* hit, by the source's call; ! = not active in a repeat; [ ] = remark or other dose. Calls follow the shape of the dose curve; as a rule, active = well fitted curve in the direction sought with a large enough effect; inconclusive = small, poorly fitted or top-dose-only effect, or another doubt; inactive = no such curve, though single readings can be large; an effect the other way counts as inactive or inconclusive. Potency is read from the fitted curve at half-maximal effect.

`COc1ccc(O)c(/C=N/n2c(-c3ccco3)csc2=Nc2cccnc2)c1` gave BAZ2B inh inconclusive, Sfp PPTase inh 1%, G9a inh 20%[59 µM], HP1b chromo inh 1%, JMJD2A Tudor inh -6%[57.1 µM] and L3MBTL1 inh -20%.
Screening COc1ccccc1C(O)c1nccn1C (stereo unspecified) returned BAZ2B inh -7%, Sfp PPTase inh 12%, G9a inh inconclusive, HP1b chromo inh 13% and JMJD2A Tudor inh -23%.
CC1=NN(c2ccccc2)C(=O)/C1=C\C=C1\N(C)c2ccccc2C1(C)C was read as BAZ2B inh 10µM*, Sfp PPTase inh -7%, G9a inh 14µM*, HP1b chromo inh 32µM*, JMJD2A Tudor inh 56µM* and L3MBTL1 inh inconclusive.
Cc1ccccc1NC(=O)c1sc2nc(N3CCOCC3)c3c(c2c1N)CCCC3 was read as BAZ2B inh 14%, Sfp PPTase inh inconclusive, G9a inh -1%[0.0925 µM], HP1b chromo inh 30% and JMJD2A Tudor inh 2%.
For Cc1ccc(C2(C)NC(=O)N(CC(=O)Nc3ccccc3N3CCCC3)C2=O)cc1 (stereo unspecified) the results were BAZ2B inh 50µM*, G9a inh 40µM*, HP1b chromo inh -21%, JMJD2A Tudor inh inconclusive and L3MBTL1 inh 2.8µM*.
CC1CN(C(=O)CCC(=O)NCc2cccc(Cl)c2)c2ccccc2S1 (stereo unspecified) was read as BAZ2B inh 3%, G9a inh -23%[59 µM], HP1b chromo inh 24% and JMJD2A Tudor inh -5%.
`Cc1ccc(C(C)NC(=S)NC2CCCCC2)cc1C` (stereo unspecified) gave BAZ2B inh inconclusive and Sfp PPTase inh -3%.
Screening C#CCOCCOCCOCCNc1nc(N2CCN(C(=O)CCCCCCCCCCNC(=O)Cn3cc(CCCCCN)nn3)CC2)nc(N2CCN(C(=O)CCCCCCCCCCNC(=O)[C@@H](CCSC)n3cc(CCO)nn3)CC2)n1 returned BAZ2B inh inconclusive, G9a inh 10%[2.33 µM], HP1b chromo inh inconclusive, JMJD2A Tudor inh 79µM* and L3MBTL1 inh 1%.
`CN(C)c1cccc(C(=O)NC2CCCCCC2)c1` gave BAZ2B inh -34%, Sfp PPTase inh inconclusive, G9a inh 8.9µM*, HP1b chromo inh 11%, JMJD2A Tudor inh inconclusive and L3MBTL1 inh -1%[11.4 µM].
O=C(CCN1CCc2ccccc2C1)c1ccc2c(c1)OCCO2 was read as BAZ2B inh -32%, Sfp PPTase inh 45µM*, G9a inh 8.9µM*, HP1b chromo inh 10%, JMJD2A Tudor inh -14% and L3MBTL1 inh -2%.
`COc1cccc(-c2nnc3sc(C4CCCCC4)nn23)c1` gave BAZ2B inh -6%, Sfp PPTase inh -10%, G9a inh -47%, HP1b chromo inh 18% and JMJD2A Tudor inh -20%.
Cc1ccccc1OCC(=O)Nc1sc(C(=O)Nc2cccc(C)c2C)c(C)c1C#N was read as BAZ2B inh 7%, Sfp PPTase inh 12%, HP1b chromo inh 4%, JMJD2A Tudor inh -21% and L3MBTL1 inh -10%.
`CN1CCCC1CCNc1ncnc2ccc(-c3ccc4c(c3)OCO4)cc12` (stereo unspecified) gave JMJD2A Tudor inh -28%.
For COc1ccccc1-c1nnc(C2CCN(S(=O)(=O)c3ccccc3)CC2)o1 the results were BAZ2B inh -14%, G9a inh inconclusive, HP1b chromo inh 46% and JMJD2A Tudor inh -8%.
Screening Cc1cc(C)cc(NC(=O)Cn2cc3c(n2)CCCCC3)c1 returned BAZ2B inh -5%, Sfp PPTase inh 6% and G9a inh inconclusive.
`Nc1ccc(S(=O)(=O)Nc2nccs2)cc1N=Nc1ccccc1[N+](=O)[O-]` gave HP1b chromo inh 40µM* and JMJD2A Tudor inh 40µM*.
Screening Cn1c(-c2ccccc2)cnc1NCc1ccc(F)cc1 returned BAZ2B inh inconclusive, Sfp PPTase inh -32%, HP1b chromo inh inconclusive, JMJD2A Tudor inh 35µM* and L3MBTL1 inh 1%.
Screening Cc1ccc(-n2c(Cc3noc4ccccc34)n[nH]c2=S)cc1 returned BAZ2B inh inconclusive, Sfp PPTase inh 0%, HP1b chromo inh 30%, JMJD2A Tudor inh inconclusive and L3MBTL1 inh -2%.
Cc1cc(-c2ccc(S(=O)(=O)Nc3cccc(C)c3C)s2)on1 was read as BAZ2B inh 1%, G9a inh -4%[59 µM], HP1b chromo inh 35% and JMJD2A Tudor inh 4%.
Screening CC(O)c1cccc(N=Cc2ccc3ccccc3c2O)c1 (stereo unspecified) returned BAZ2B inh inconclusive, Sfp PPTase inh 5%, G9a inh 1.8µM*, HP1b chromo inh 0%, JMJD2A Tudor inh inconclusive and L3MBTL1 inh -1%.
For CCCn1nnc(NC(=O)c2ccc(-c3cccc(Cl)c3)o2)n1 the results were BAZ2B inh -32%, Sfp PPTase inh -4%, G9a inh 16%[59 µM], HP1b chromo inh 8%, JMJD2A Tudor inh -14% and L3MBTL1 inh -1%.
`Cc1noc(C)c1S(=O)(=O)Nc1ccc2c(c1)C(=O)N([C@H](C)CO)C[C@H](C)[C@@H](CN(C)S(=O)(=O)c1ccc(F)cc1)O2` gave HP1b chromo inh 24%, JMJD2A Tudor inh -21% and L3MBTL1 inh 3%.
Screening COc1ccccc1CNC(=O)CCNC(=O)c1ccco1 returned BAZ2B inh 8%, G9a inh 4%, HP1b chromo inh 27%, JMJD2A Tudor inh -4% and L3MBTL1 inh -4%.
For N=c1c2c(ncn1-c1ccccc1)Oc1ccc3ccccc3c1C2c1ccc2c(c1)CCO2 (stereo unspecified) the results were JMJD2A Tudor inh 35µM*.
Screening OCC[C@@H]1C[C@@H](O)[C@H](O)[C@@]2(Cc3ccccc3O2)O1 returned BAZ2B inh -31%, Sfp PPTase inh 11%, G9a inh 16µM*, HP1b chromo inh 50%, JMJD2A Tudor inh -13% and L3MBTL1 inh 4%.
For CCSC1=NC(=O)/C(=C2/C=Cc3ccccc3N2CC)S1 the results were BAZ2B inh 7.1µM*, Sfp PPTase inh inconclusive, G9a inh inconclusive, HP1b chromo inh inconclusive and JMJD2A Tudor inh 28µM*.
O=C(Cn1ncc2c1-c1ccccc1OC2)N(Cc1ccco1)C1CCCCC1 was read as BAZ2B inh -31%, Sfp PPTase inh -10%, G9a inh inconclusive, HP1b chromo inh 5%, JMJD2A Tudor inh inconclusive and L3MBTL1 inh -1%.
`Cc1nn(-c2ccccc2)c2c1C(c1ccncc1)C(C#N)=C(N)O2` (stereo unspecified) gave BAZ2B inh -8%, Sfp PPTase inh inconclusive, G9a inh 16µM*, HP1b chromo inh 8%, JMJD2A Tudor inh -20% and L3MBTL1 inh -1%.

From PubChem BioAssay
